Most compounds without a hit are left out; they make up all but 2.9% or so of the library.
EPAC1 ag val – Validation qHTS for agonist of cAMP-regulated guanine nucleotide exchange factor 3 (EPAC1); Rap guanine nucleotide exchange factor 3 (Homo sapiens), O95398; EPAC1 Rap1b BODIPY-GDP exchange, fluorescence; Potency, µM, for inactives: max response, positive = active, hits mostly activators; actives 1% (n = 16,000); note: nearly all actives have a fitted effect of over 70% in size
EPAC2 antag – Validation qHTS for antagonist of cAMP-regulated guanine nucleotide exchange factor 4 (EPAC2). Rap guanine nucleotide exchange factor 4 (Homo sapiens), Q8WZA2. EPAC2 Rap1B BODIPY-GDP exchange, fluorescence. Potency, µM (top dose mostly 112 µM), inactives show at the top dose activity, negative = inhibition, hits mostly inhibitors. actives 1.7% (n = 16,000). AID 1645886, 2021;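 note: 100% = activation by cAMP agonist control; nearly all actives have a fitted effect of over 40% in size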
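Normalized against a 6.5 mM cAMP agonist control, compounds were tested on 100 nM EPAC2 exchanging Rap1B-bound BODIPY-GDP (250 nM) for 50 uM GDP. Fluorescence drop (ex 480, em 540 nm) was tracked at room temperature over 30 min at 5-min intervals.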
Starred values were filed as active, the others as inactive; u = inconclusive; ! = not active in a repeat; [ ] = another dose, or the depositor's remark. Calls come from the whole dose curve; as a rule, active = well fitted curve in the direction sought with a large enough effect; inconclusive = small, poorly fitted or top-dose-only effect, or another doubt; inactive = no such curve, though single readings can be large; an effect the other way counts as inactive or inconclusive. Unless noted, % is set by controls: 0 for no effect and ±100 for the full control effect; potency is the fitted concentration of half-maximal effect.

SMILES	EPAC1 ag val	EPAC2 antag
COc1c(-c2ccccc2)oc2c(ccc3occc32)c1=O	u	4.5µM*
Nc1c(S(=O)(=O)O)cc(Nc2ccc(Nc3nc(Cl)nc(Nc4ccc(S(=O)(=O)O)cc4)n3)c(S(=O)(=O)O)c2)c2c1C(=O)c1ccccc1C2=O	u	79µM*
COc1cc(-c2coc3cc(OCc4ccccc4)c(OC)c(O)c3c2=O)cc(O)c1OC	112µM*	-18%
COc1ccc2c(c1)-c1nc(-n3ncc(C(=O)NCc4cccnc4)c3C3CC3)ncc1CC2	0%	-8%
CC(c1ccc(N(C)C)cc1)c1ccnc2ccccc12 (centres undefined)	112µM*	-13%
C=CC1=C(C(=O)O)N2C(=O)[C@@H](NC(=O)/C(=N/OCC(=O)O)c3csc(N)n3)[C@H]2SC1 (stereo in doubt)	-18%	-19%[56.6 µM]
Cc1cnc(SCc2ccccn2)nc1C1CCCN(C(=O)c2scc3c2CCCC3)C1 (centres undefined)	-14%	u
CN1CCN(c2ncc3nc(-c4cn(C)c5ccccc45)c(=O)n(CCC#N)c3n2)CC1	112µM*	90%
CCCCCCCC[N+](C)(C)CCCCCCCC	20%	4%
Cc1cccc(CNC(=O)c2cnn(-c3nccc(-c4cccs4)n3)c2C(C)C)n1	-9%	-23%
CCC(=O)Oc1ccc2c(c1)CC[C@@H]1[C@@H]2CC[C@]2(C)[C@@H](OC(=O)CC)CC[C@@H]12	-19%	27%
CC[C@@]1([C@@H]2O[C@@H]([C@H]3O[C@@](O)(CO)[C@H](C)C[C@@H]3C)C[C@@H]2C)CC[C@H]([C@]2(C)CC[C@]3(C[C@H](O)[C@@H](C)[C@@H]([C@@H](C)[C@@H](OC)[C@H](C)C(=O)O)O3)O2)O1 (stereo in doubt)	-29%	-12%
CO[C@H]1C[C@@H]2CC[C@@H](C)[C@@](O)(O2)C(=O)C(=O)N2CCCC[C@H]2C(=O)O[C@H]([C@H](C)C[C@@H]2CC[C@@H](O)[C@H](OC)C2)CC(=O)[C@H](C)C=C(C)[C@@H](O)[C@@H](OC)C(=O)[C@H](C)C[C@H](C)/C=C/C=CC=C1C	-64%	u
COc1ccc(CN2CCCC(c3nc(-c4ccncc4)ncc3-c3ccccc3C)C2)c(OC)c1 (centres undefined)	16%	u
COCCn1c(=O)c(-c2cccs2)nc2cnc(OC)nc21	-37%	-4%
CC(=O)N[C@@H]([C@@H](O)[C@H](O)[C@H](O)CO)[C@@H](O)CC(=O)C(=O)O	-7%	1%
O=C(Oc1ccccc1)N1CCC2(CC1)CCN(c1cccc(-c3ccccc3)c1)CC2	19%	-14%
CCCCCCCCCCCCCC[N+](C)(C)Cc1ccccc1	-36%	8%
CCC(C)[C@H]1COCCS(=O)(=O)N1Cc1ccc(Br)cc1 (some centres undefined)	-124%	10µM*
CCCCN(CCCC)c1ccc(/C=C/c2ccnc3ccccc23)cc1	112µM*	130%
Cc1c(C(=O)NCc2nccs2)cnn1-c1ncc2c(n1)-c1ccccc1CC2	-1%	-11%
CCCCCCCCCCCCCCCC(=O)O[C@H]1[C@@H](O)[C@@H](O)[C@@H]([C@H](NC(=O)[C@@H]2C[C@@H](CCC)CN2C)[C@H](C)Cl)O[C@@H]1SC	-195%	-5%
CC(CN1c2ccccc2Sc2ccc(S(=O)(=O)N(C)C)cc21)N(C)C (centres undefined)	-54%	10%
O=C(/C=C/c1ccc(O)cc1)c1ccc(O)cc1O	-4%	u
COc1ccc(-n2c(=O)c(-c3cccs3)nc3cnc(Nc4ccccc4)nc32)cc1	u	12%
SMILES	EPAC1 ag val	EPAC2 antag
CCCCCCCCCCCCCCCC(=O)OC[C@H](O)[C@H]1OC(=O)C(O)=C1O	-3%	27%
O=c1c(O)c(-c2ccccc2)oc2ccc3occc3c12	u	7.1µM*
O=C1/C(=C\c2cccs2)CCC/C1=C\c1cccs1	9%	0%
CCN(CC)C(=O)c1cc(S(=O)(=O)Cc2ccccc2)c(N2CCC(c3ccccc3)CC2)cc1N(CC)CCN(C)C	-38%	-15%
COc1cc(C)c(/C=C/C(C)=C/C=C/C(C)=C/C(=O)O)c(C)c1C	-8%	25µM*!
CCC(C)[C@H]1COCCS(=O)(=O)N1Cc1ccccc1F (some centres undefined)	-52%	u

From PubChem
